Measurements: PubChem BioAssay
Unmarked numbers belong to inactive results. Inconclusive results are not listed. Active and inactive are the calls of the source.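 How the source made its calls, unless noted: active means percent response above a set limit, the screen-wide mean plus 3 SD (cut at about 130% in these data); inactive means the rest.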

Assay: modulators of CIT2-GFP expression in yeast, primary screen, S. cerevisiae, GFP fusion, multiplex flow cytometry (AID 1870);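 further: barcoded CIT2-GFP strain pooled with four other GFP strains with rapamycin as positive control; median GFP fluorescence per well over plate mean of DMSO wells so 100% = DMSO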
Details: 3 h, at 10 µM, stronger effect = higher value

| SMILES | percent response of DMSO control |
| --- | --- |
| Cc1ccc2[nH]c3c(c2c1)CN(C)CC3 | 97.9% |
| COc1ccc2[nH]c3c(c2c1)CCn1c-3nc2ccccc2c1=O | 104% |
| CC(=O)O[C@H]1CSC[C@H]1NC(=O)c1ccccc1 | 106% |
| CC(=O)Oc1ccc2occ(/C=N/c3cc(=O)[nH]c(=S)[nH]3)c(=O)c2c1 | 96.9% |
| O=C(O)CCSc1nc2ccccc2s1 | 102% |
| CCOc1ccc(C(=O)/C=C/c2cc(OC)c(OC)c(OC)c2)cc1 | 92% |
| COC(=O)c1cc(OC)c(OC)c(OC)c1[N+](=O)[O-] | 107% |
| COC(=O)c1[nH]c2ccccc2c1NC(=O)CN1CCN(C/C=C/c2ccccc2)CC1 | 99.8% |
| Cc1ncc([N+](=O)[O-])n1CC(C)O (stereo not drawn) | 103% |
| Clc1ccccc1CN1CCc2sccc2C1 | 99.6% |
| CC[C@]1(O)C[C@@H]2CN(CCc3c([nH]c4ccccc34)[C@@](C(=O)OC)(c3cc4c(cc3OC)N(C)[C@H]3[C@@](O)(C(=O)OC)[C@H](OC(C)=O)[C@]5(CC)C=CCN6CC[C@]43[C@@H]65)C2)C1 | 101% |
| O=C(CCCN1CC=C(n2c(=O)[nH]c3ccccc32)CC1)c1ccc(F)cc1 | 106% |
| CCOc1cccc(N2C(=O)CC(N(CCc3ccc(OC)c(OC)c3)C(=O)CC)C2=O)c1 (stereo not drawn) | 104% |
| COC(=O)C1=C(C)NC(C)=C(C(=O)OC)C1c1ccccc1[N+](=O)[O-] | 102% |
| CC(COc1ccccc1)NC(C)C(O)c1ccc(O)cc1 (stereo not drawn) | 111% |
| COc1ccc2oc(=O)c(-c3nc(C)cs3)cc2c1 | 96.9% |
| CC(=O)Oc1cc(C(C)C)c(OCCN(C)C)cc1C | 94.9% |
| O=C(NNC(=O)c1cccs1)c1ccco1 | 111% |
| CC(C)Oc1ccc(C(CC(=O)O)c2ccc(F)cc2)cc1 (stereo not drawn) | 92% |
| Cc1ccccc1-c1coc2cc(O)ccc2c1=O | 90% |

| SMILES | percent response of DMSO control |
| --- | --- |
| CCN(CC)CCOC(=O)C1(C2CCCCC2)CCCCC1 | 106% |
| NC(=O)OCC(COC(N)=O)c1ccccc1 | 102% |
| CC(C)[N+]1(C)[C@@H]2CC[C@H]1CC(OC(=O)C(CO)c1ccccc1)C2 (stereo partly drawn) | 102% |
| Cc1ccccc1OCCSc1nc2ncnc(N)c2[nH]1 | 104% |
| CC(=O)NCCCCCCNC(C)=O | 110% |
| CCN(Cc1ccncc1)Cc1nc(Cc2ccccc2Cl)no1 | 102% |
| CCOC(=O)NN1C(=O)c2ccccc2NC1c1ccc(OC)c(OC)c1 (stereo not drawn) | 95.9% |
| COc1ccc2c(c1)c(CC(=O)O)c(C)n2C(=O)c1ccc(Cl)cc1 | 109% |
| CC1=CC2(O)OCCN(CCO)C2=CC1=O (stereo not drawn) | 101% |
| Cc1ccccc1C(OCCN(C)C)c1ccccc1 (stereo not drawn) | 102% |
| COC1(C)CC2C(CC1OC(=O)c1cc([N+](=O)[O-])cc([N+](=O)[O-])c1)C2(C)C (stereo not drawn) | 106% |
| O=C1OC(c2ccc(O)cc2)(c2ccc(O)cc2)c2ccccc21 | 101% |
| Cn1c(=O)c2c(ncn2CC(O)CO)n(C)c1=O (stereo not drawn) | 93.9% |
| Cc1cnc(C(=O)N2CCCC(C(=O)c3ccc(Cl)cc3C)C2)cn1 (stereo not drawn) | 105% |
| CN(C)C(=O)C12CCC(C)(c3nc4ccccc4nc31)C2(C)C (stereo not drawn) | 106% |
| CCOC(=O)c1ccc(N2C(=O)C(CC(N)=O)N(CCc3ccc(OC)c(OC)c3)C2=S)cc1 (stereo not drawn) | 94.9% |
| Cc1cnc(C(=O)NCCc2ccc(S(=O)(=O)NC(=O)NC3CCCCC3)cc2)cn1 | 110% |
| COc1cccc2c1C(=O)O/C2=C/c1ccc2c(c1)OCO2 | 93% |
| COc1ccc(C2N3CC4(C)CN2CC(C)(C3)C4)cc1OC (stereo not drawn) | 107% |

Assay: modulators of LAP4-GFP expression in yeast, primary screen, S. cerevisiae, multiplex flow cytometry (AID 1873;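 active means GFP signal, as percent of the solvent control, above the screen mean plus 3 SD, about 149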)
Details: 3 h, at 10 µM, stronger effect = higher value

| SMILES | GFP response vs DMSO |
| --- | --- |
| Cc1ccc2[nH]c3c(c2c1)CN(C)CC3 | 97.4% |
| COc1ccc2[nH]c3c(c2c1)CCn1c-3nc2ccccc2c1=O | 116% |
| CC(=O)O[C@H]1CSC[C@H]1NC(=O)c1ccccc1 | 102% |
| CC(=O)Oc1ccc2occ(/C=N/c3cc(=O)[nH]c(=S)[nH]3)c(=O)c2c1 | 91.3% |
| O=C(O)CCSc1nc2ccccc2s1 | 106% |
| CCOc1ccc(C(=O)/C=C/c2cc(OC)c(OC)c(OC)c2)cc1 | 105% |
| COC(=O)c1cc(OC)c(OC)c(OC)c1[N+](=O)[O-] | 108% |
| COC(=O)c1[nH]c2ccccc2c1NC(=O)CN1CCN(C/C=C/c2ccccc2)CC1 | 88.3% |
| Cc1ncc([N+](=O)[O-])n1CC(C)O (stereo not drawn) | 99.4% |
| Clc1ccccc1CN1CCc2sccc2C1 | 118% |
| CC[C@]1(O)C[C@@H]2CN(CCc3c([nH]c4ccccc34)[C@@](C(=O)OC)(c3cc4c(cc3OC)N(C)[C@H]3[C@@](O)(C(=O)OC)[C@H](OC(C)=O)[C@]5(CC)C=CCN6CC[C@]43[C@@H]65)C2)C1 | 92.3% |
| O=C(CCCN1CC=C(n2c(=O)[nH]c3ccccc32)CC1)c1ccc(F)cc1 | 93.3% |
| CCOc1cccc(N2C(=O)CC(N(CCc3ccc(OC)c(OC)c3)C(=O)CC)C2=O)c1 (stereo not drawn) | 98.4% |
| COC(=O)C1=C(C)NC(C)=C(C(=O)OC)C1c1ccccc1[N+](=O)[O-] | 108% |
| CC(COc1ccccc1)NC(C)C(O)c1ccc(O)cc1 (stereo not drawn) | 103% |
| COc1ccc2oc(=O)c(-c3nc(C)cs3)cc2c1 | 106% |
| CC(=O)Oc1cc(C(C)C)c(OCCN(C)C)cc1C | 97.4% |
| O=C(NNC(=O)c1cccs1)c1ccco1 | 111% |
| CC(C)Oc1ccc(C(CC(=O)O)c2ccc(F)cc2)cc1 (stereo not drawn) | 113% |
| Cc1ccccc1-c1coc2cc(O)ccc2c1=O | 116% |

| SMILES | GFP response vs DMSO |
| --- | --- |
| CCN(CC)CCOC(=O)C1(C2CCCCC2)CCCCC1 | 110% |
| NC(=O)OCC(COC(N)=O)c1ccccc1 | 92.3% |
| CC(C)[N+]1(C)[C@@H]2CC[C@H]1CC(OC(=O)C(CO)c1ccccc1)C2 (stereo partly drawn) | 101% |
| Cc1ccccc1OCCSc1nc2ncnc(N)c2[nH]1 | 99.4% |
| CC(=O)NCCCCCCNC(C)=O | 90.3% |
| CCN(Cc1ccncc1)Cc1nc(Cc2ccccc2Cl)no1 | 95.4% |
| CCOC(=O)NN1C(=O)c2ccccc2NC1c1ccc(OC)c(OC)c1 (stereo not drawn) | 103% |
| COc1ccc2c(c1)c(CC(=O)O)c(C)n2C(=O)c1ccc(Cl)cc1 | 101% |
| CC1=CC2(O)OCCN(CCO)C2=CC1=O (stereo not drawn) | 93.3% |
| Cc1ccccc1C(OCCN(C)C)c1ccccc1 (stereo not drawn) | 85.3% |
| COC1(C)CC2C(CC1OC(=O)c1cc([N+](=O)[O-])cc([N+](=O)[O-])c1)C2(C)C (stereo not drawn) | 178% (active) |
| O=C1OC(c2ccc(O)cc2)(c2ccc(O)cc2)c2ccccc21 | 103% |
| Cn1c(=O)c2c(ncn2CC(O)CO)n(C)c1=O (stereo not drawn) | 104% |
| Cc1cnc(C(=O)N2CCCC(C(=O)c3ccc(Cl)cc3C)C2)cn1 (stereo not drawn) | 96.4% |
| CN(C)C(=O)C12CCC(C)(c3nc4ccccc4nc31)C2(C)C (stereo not drawn) | 99.4% |
| CCOC(=O)c1ccc(N2C(=O)C(CC(N)=O)N(CCc3ccc(OC)c(OC)c3)C2=S)cc1 (stereo not drawn) | 96.4% |
| Cc1cnc(C(=O)NCCc2ccc(S(=O)(=O)NC(=O)NC3CCCCC3)cc2)cn1 | 92.3% |
| COc1cccc2c1C(=O)O/C2=C/c1ccc2c(c1)OCO2 | 92.3% |
| COc1ccc(C2N3CC4(C)CN2CC(C)(C3)C4)cc1OC (stereo not drawn) | 87.3% |
